Screens as filed in PubChem.
Most compounds without a hit are left out; they make up all but 5.7% or so of the library.
VP16 counter: VP16 counterscreen qHTS for inhibitors of ROR gamma transcriptional activity; Drosophila S2 Gal4-VP16 UAS-luciferase, luminescence, 20 h; Potency, µM (titrated, usually from 53.6 µM), inactives show at the top dose activity, negative = inhibition, hits mostly inhibitors; 310,000 compounds, 3.5% hits; AID 2546, 2010;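 note: Gal4-VP16 expression switched on by copper sulfate through the metallothionein promoter; nearly all actives have a fitted effect of over 50% in size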
RORg inh: qHTS for inhibitors of ROR gamma transcriptional activity | Drosophila S2 Gal4-RORgamma UAS-luciferase reporter, 20 h | Potency, µM (top dose mostly 53.6 µM), for inactives: at the top dose activity change, negative = inhibition, usual class: inhibitors | 310,000 compounds, 5.4% hits | AID 2551, 2010; note: nearly all actives have a fitted effect of over 60% in size
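Drosophila Schneider cells stably carrying a metallothionein-driven Gal4 DBD–ROR gamma fusion and a UAS-Photinus luciferase reporter were exposed to compound for 1 hr, then induced with copper sulfate (700 uM final) for 20 hr at ambient temperature before luminescence reading.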
NPSR antag: qHTS Assay for Antagonists of the Neuropeptide S Receptor: cAMP Signal Transduction | Q6W5P4 | CHO-NPSR cells, cAMP TR-FRET, antagonist mode | Potency, µM (highest dose often 38.3 µM), for the others: top-dose activity change, negative = inhibition, actives largely listed as inhibitors | 220,000 compounds, 1% hits | AID 1461, 2008; note: nearly all actives have a fitted effect of over 50% in size
Target sequence (Q6W5P4 whole entry, looked up): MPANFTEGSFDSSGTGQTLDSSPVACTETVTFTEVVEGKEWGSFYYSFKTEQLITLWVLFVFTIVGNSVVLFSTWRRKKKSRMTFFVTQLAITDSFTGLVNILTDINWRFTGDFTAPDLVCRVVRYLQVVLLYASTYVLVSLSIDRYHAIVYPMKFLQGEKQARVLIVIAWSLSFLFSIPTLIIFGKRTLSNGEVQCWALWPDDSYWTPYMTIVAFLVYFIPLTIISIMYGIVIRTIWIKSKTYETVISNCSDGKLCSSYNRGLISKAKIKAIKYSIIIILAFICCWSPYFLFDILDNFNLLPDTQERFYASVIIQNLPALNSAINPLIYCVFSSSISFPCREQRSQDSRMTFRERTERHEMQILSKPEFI
B2AR arrestin: qHTS assay of beta-arrestin-biased ligands of beta2-adrenergic receptor; Potency, µM (doses to about 46.1 µM), inactives show at the top dose activation, usual class: activators; 330,000 compounds, 0.02% hits; beta-arrestin recruitment to beta2AR, cell-based reporter; AID 492947, 2010;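 note: 0% = DMSO controls and full agonism = EC100 isoproterenol or metaproterenol; nearly all actives have a fitted effect of over 65% in size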
Numbers without * were called inactive; ? = inconclusive; / = not tested or not shown; [ ] = another dose, or the depositor's remark. Calls come from the whole dose curve; as a rule, active = well fitted curve in the direction sought with a large enough effect; inconclusive = small, poorly fitted or top-dose-only effect, or another doubt; inactive = no such curve, though single readings can be large; an effect the other way counts as inactive or inconclusive. Unless noted, % is set by controls: 0 for no effect and ±100 for the full control effect; potency is the fitted concentration of half-maximal effect.

SMILES | VP16 counter | RORg inh | NPSR antag | B2AR arrestin
Cc1nn(C(C)C(=O)NCCCN2CCCC2)c(=O)c2nn(-c3ccccc3)c(C)c12 (stereo unspecified) | 4% | -15% | / | -1%
Cc1oc2c(c1C(=O)c1ccc(Cl)cc1)C(=O)C(=O)c1ccccc1-2 | 6.3µM* | 5.6µM* | ? | 0%
COc1cccc(NC(=S)NCCN2CCOCC2)c1 | 8% | -25% | 18% | -1%
O=C(O)c1ccc(NNC(=S)Nc2cc(C(F)(F)F)ccc2Cl)cc1 | ? | 3.2µM* | / | 0%
Cc1ccc(C(=O)Nc2ccc3ccccc3n2)cc1 | ? | ? | / | 0%
C/C(=N/NC(=O)c1ccc2c(c1)OCO2)c1ccc(Br)s1 | ? | 2.8µM* | 17% | 0%
N#CC1(NC(=O)CSc2nnc(-c3ccccc3F)o2)CCCCC1 | / | / | / | -1%
COc1cc(OC)cc(C(=O)O/N=C(\N)c2cccc(C)c2)c1 | ? | -32% | / | -1%
O=C(O)CSc1cc(C(=O)c2cc(F)ccc2O)cn2c(=O)c3c(-c4ccccc4)csc3nc12 | -17% | 35µM* | ? | 0%
CCn1c(C)nc2cc(C(=O)N/N=C(\C)c3ccccc3O)ccc21 | 0.63µM* | 0.63µM* | 6% | 0%
CCOC(=O)[C@@H]1[C@H]2COc3cc(OC)ccc3[C@@H]2N2C(=O)N(c3cccc(F)c3)C(=O)[C@@]12C | 0% | 10µM* | / | -1%
O=C(O)/C=C\C(=O)Nc1ccccc1C#Cc1ccc(Br)cc1 | 3% | ? | 13µM* | 0%
Cc1ccc(-c2cc(C(=O)NC3=NCCS3)c3cc(Br)ccc3n2)o1 | 14µM* | 7.9µM* | ? | 0%
COc1ccc(NC(=O)c2ccccn2)cc1OC | -7% | -3% | 14% | -1%
Cc1ccc(NC(=S)Nc2cc(C(=O)O)ccc2N2CC3CC(C2)c2cccc(=O)n2C3)cc1C (stereo unspecified) | 20µM* | 5µM* | -14% | 0%
C#CCOC(=O)c1ccccc1C(=O)n1nnc2ccccc21 | ? | 18µM* | ? | 0%
O=C1C=CC(=O)C(C2=C3C(=O)N(CCc4ccccc4)CC(=O)N3CCC2)=C1 | 7.9µM* | ? | 10µM* | -1%
COC(=O)[C@@]1(Cc2ccc(OC)cc2)[C@H]2c3cc(C(=O)N4CCCC4)n(CCc4ccc(OC)c(Br)c4)c3C[C@H]2CN1C(=O)c1ccccc1 | 2% | 8% | / | /
Cc1cccc(C)c1NC(=O)c1nc(S(=O)(=O)Cc2ccccc2)ncc1Cl | 5µM* | 10µM* | / | 0%
Cc1ccc(-c2cc(C(F)F)nc(S(C)(=O)=O)n2)cc1 | ? | 10µM* | -4% | 0%
CS(=O)(=O)c1ccc(C(=O)OCc2nnc(-c3ccc(Cl)cc3)o2)cc1[N+](=O)[O-] | -2% | 10µM* | -21% | 0%
Cc1ccc(NC(=O)Nc2ccon2)cc1Cl | -3% | 22% | / | 0%
COc1ccc(-c2nnc(NC(=O)C(C)C)o2)cc1 | ? | 11µM* | -3%[46.1 µM] | 0%
CC(=O)N(O)[C@@H]1c2cc(C#N)ccc2OC(C)(C)[C@H]1O | -5% | 1% | / | /
Oc1ccc2cc(SSc3ccc4cc(O)ccc4c3)ccc2c1 | -20% | 15% | / | /
SMILES | VP16 counter | RORg inh | NPSR antag | B2AR arrestin
Cc1ccc(NC(=O)CSc2nc(=O)n(CCN(C)C)c3c2CCCC3)cc1Cl | / | / | / | 0%
CC1CCC/C=C/C(=O)c2c(O)cc(O)cc2CC(=O)O1 (stereo unspecified) | 22µM* | ? | 5µM* | 0%
CCOC(=O)c1nnc(-c2ccc(C)cc2)nc1Sc1ccccc1Cl | -17% | 27% | ? | 0%
COc1ncc2nc(CCc3ccccc3)c(=O)n(CCC#N)c2n1 | 12% | -7% | / | /
Cc1ccc(C(=O)NCC2CCCO2)cc1[N+](=O)[O-] (stereo unspecified) | 5% | 23% | 8% | 0%
O=C1CC(Sc2nnnn2C2CCCCC2)C(=O)N1c1ccccc1 (stereo unspecified) | 5µM* | ? | 5%[46.1 µM] | 0%
COc1ccc(/C(C)=N/NC(=O)CNC(=O)Cc2ccccc2)c(OC)c1 | -21% | -1% | -9% | 2%
CC(C)CO/N=C1/C[C@@H](O)[C@@H](O)[C@@H]2[C@@H]3C(=O)N(c4cccc(Oc5ccccc5)c4)C(=O)[C@H]3CC[C@H]12 | -10%[10 µM] | 9%[10 µM] | / | /
CCOc1cc(/C=N/NC(=O)CCCC(=O)NC2CCCCC2)ccc1O | 2% | -1% | 11% | 1%
OC1CCCCC1 | 3% | -1% | / | 0%
CCOc1ccc(OCc2ccc(C(=O)N/N=C(\C)c3ccccn3)cc2)cc1 | 5% | 0.11µM* | -10% | 0%
